Reference: PubChem BioAssay
Unmarked numbers belong to inactive results. Calls of active or inactive are those of the source.

Test: budding yeast growth changes without added modifier – OD600, strain BY4716, 24 h, basal condition, primary screen (AID 1173)
Conditions: S. cerevisiae BY4716 growth, OD600, 24 h; higher = more signal, called active from +8 up or from −8 down
In the case of `COc1ccc([Si](C)(C)[C@@H]2[C@@H](CC(=O)N(CCO)Cc3ccccc3)O[C@]3(C(=O)N(Cc4ccc(I)cc4)c4ccccc43)[C@H]2C)cc1`, the z-score is reported as -0.498.
Molecule `COCCn1c(C(=O)N(C)C)cc2c1C[C@H]1CN(C(=O)c3ccccc3)[C@@](Cc3ccc(OC)cc3)(C(=O)OC)[C@@H]21` has a z-score of 1.63.
Molecule `O=C1C2C=CC(C(O)c3cccs3)N(Nc3ccc([N+](=O)[O-])cc3)C2C(=O)N1c1ccccc1` (stereo not drawn) has a z-score of 0.348.
With `O=C1O[C@@H](c2ccccc2)[C@@H](c2ccccc2)N2[C@@H](c3ccc(OCCO)cc3)[C@]3(C(=O)Nc4ccc(C#CC5(O)CCCCCC5)cc43)[C@@H](C(=O)Nc3nc4ccccc4s3)[C@H]12` the z-score was 1.28.
For `CC(C)[Si](C#CCCc1ccccc1)(O[C@H](c1ccccc1)c1cn(Cc2ccccc2)nn1)C(C)C`, the z-score was -8.07 (active).
`COCCOC(=O)N1C(=O)[C@@]2(c3cc(C#CC4(O)CCCCCC4)ccc31)[C@H](c1ccc(O)cc1)N1[C@H](c3ccccc3)[C@H](c3ccccc3)OC(=O)[C@H]1[C@@H]2C(=O)N1CCCCCCC1` gave a z-score of -0.525.
For `CN1C(=O)C2C(C3CC3)C=C3CN(Cc4cccc(Cl)c4)[C@@H]([C@@H](O)Cc4ccccc4)C3C2C1=O` (stereo partly drawn), the z-score was -1.83.
Molecule `C=CCC(OC(C)=O)[C@@H]1[C@@H](N(Cc2ccc(-c3ccccc3)cc2)C(=O)c2cccc3ccccc23)c2cc(OCCCO)ccc2N1C(=O)Cc1ccc(OC)cc1` (stereo partly drawn) has a z-score of 0.186.
In the case of `O=C1NC(=O)C2C1C=CC(C(O)c1ccc([N+](=O)[O-])cc1)N2Nc1ccccn1` (stereo not drawn), the z-score is reported as 0.579.
With `CCCCC(O)C1C=CC2C(=O)N(c3ccccc3)C(=O)C2N1Nc1ccccc1` (stereo not drawn) the z-score was -1.67.
In the case of `COCCOC(=O)N1C(=O)[C@@]2(c3cc(C#Cc4ccc(OC)cc4)ccc31)[C@H](c1ccc(OCCO)cc1)N1[C@H](c3ccccc3)[C@H](c3ccccc3)OC(=O)[C@H]1[C@@H]2C(=O)NC[C@H](O)c1ccccc1`, the z-score is reported as 3.05.
Molecule `O=C1O[C@H](c2ccccc2)[C@H](c2ccccc2)N2[C@H]1[C@@H](C(=O)N1CCN(c3ncccn3)CC1)[C@]1(C(=O)Nc3ccc(C#CCCO)cc31)[C@H]2c1ccc(O)cc1` has a z-score of 0.298.
Work on `O=C1C[C@@](C(=O)O)(c2ccc([N+](=O)[O-])cc2)[C@@H](c2ccc(CO)cc2)N1C1CCCCC1` yielded a z-score of 0.408.
Molecule `CN(C)CCCNC(=O)[C@@]1(C)c2ccccc2C(=O)N(Cc2ccc(OC(F)(F)F)cc2)[C@H]1c1ccc(CO)cc1` has a z-score of -1.69.
In the case of `COCCOC(=O)N1C(=O)[C@@]2(c3cc(C#CCCO)ccc31)[C@H](c1ccc(OCCO)cc1)N1[C@H](c3ccccc3)[C@H](c3ccccc3)OC(=O)[C@H]1[C@@H]2C(=O)N1CCCCCCC1`, the z-score is reported as 0.532.
`C#CCN1[C@@H](Cc2ccccc2)C(=O)O[C@H](Cc2ccccc2)[C@@H]1/C=C/C1CC1` gave a z-score of -0.236.
Molecule `CC(C)C[C@@H]1NC(=O)[C@@H]2C[C@H](C(=O)NCCCCCCNC(=O)CS)[C@H](c3cccc(OCCO)c3)N2C1=O` has a z-score of 1.05.
Work on `CCCCCC1=C2CNC(CC(C)C)(C(=O)OC)C=C2C(C)C1=O` (stereo not drawn) yielded a z-score of 0.153.

Test: viability profiling in MM1S myeloma cells – cell-based, resazurin fluorescence, basal, 24 h, PK04 Diversity Set, profiling panel (AID 1174);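 further: MM1S multiple myeloma cell line; test concentration not given here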
Conditions: higher = more signal, called active from +8 up or from −8 down
`COC(=O)[C@H](Cc1ccc(O)cc1)N[C@@H](/C=C/C1CC1)[C@H](O)Cc1ccccc1` gave a z-score of -0.163.
`COc1ccc(CCNC(=O)[C@@H]2c3ccccc3C(=O)N(Cc3ccccc3OC)[C@H]2c2ccc(CO)cc2)cc1` showed a z-score of -0.0684.
`COc1ccc(C(=O)Nc2cccc(CN3C(=O)[C@]4(O[C@H](CC(=O)N5Cc6ccccc6C[C@H]5CO)[C@@H]([Si](C)(C)c5ccc(OC)cc5)[C@@H]4C)c4ccccc43)c2)cc1` gave a z-score of -1.38.
`C=CCN1Cc2ccccc2[C@H]2OC(c3ccc(OCCCO)cc3)=N[C@@]2(CCS(=O)(=O)c2ccccc2)C1=O` showed a z-score of -0.321.
`C=CCOC(=O)[C@H]1[C@@H]2C(=O)O[C@@H](c3ccccc3)[C@@H](c3ccccc3)N2[C@@H](c2ccc(OCCOC(=O)[C@H]3C[C@H]4C(=O)N[C@@H](CC(C)C)C(=O)N4[C@H]3c3ccc(O)cc3)cc2)[C@]12C(=O)Nc1ccccc12` gave a z-score of 0.407.
`CC1CC/C=C\[C@H]2OC34C=CCN(Cn5nnc6ccccc65)C(=O)[C@H]3N(CCCCCCO)C(=O)[C@@H]4C2C(=O)O1` (stereo partly drawn) gave a z-score of 0.501.
With `[N-]=[N+]=Nc1ccccc1C[C@@]1(C(=O)NCc2ccccc2)N=C(c2ccc(OCCCO)cc2)O[C@@H]1c1ccccc1N=[N+]=[N-]` the z-score was -2.18.
In the case of `Cc1ccc(S[C@]2(C(=O)NCCCN(C)C)CC(=O)N(C3Cc4ccccc4C3)[C@@H]2c2ccc(CO)cc2I)cc1`, the z-score is reported as -2.99.
In the case of `CC(C)N1C(=O)c2ccccc2[C@](C)(C(=O)NCC(F)(F)F)[C@@H]1c1ccc(CO)cc1`, the z-score is reported as 0.117.
`CN(C)CCCC[C@@H]1NC(=O)[C@H]2C[C@@H](C(=O)O)[C@@H](c3ccc(O)cc3)N2C1=O` showed a z-score of 0.41.
With `O=C1[C@@H]2[C@@H](CC(COc3ccccc3)=C([C@H](O)CCc3ccccc3)[C@@H]2CO)C(=O)N1Cc1ccccc1` the z-score was -0.577.
In the case of `C=C(CCCC)/C(=C/C[C@H](OC(=O)c1ccncc1)c1ccccc1OCCO)c1cc(C(=O)OC)ccc1OC`, the z-score is reported as 0.531.
`CC(C)NC(=O)[C@@]1(C)c2ccccc2C(=O)N(Cc2ccccc2)[C@H]1c1ccc(CO)cc1` showed a z-score of 0.782.
For `COc1ccc(C#Cc2ccc3c(c2)[C@]2(C(=O)N3)[C@H](C(=O)O)[C@H]3C(=O)O[C@H](c4ccccc4)[C@H](c4ccccc4)N3[C@@H]2c2ccccc2OCCO)cc1`, the z-score was -2.53.
Work on `CCCCCCc1nc(Cc2cc(OC)c(OC)c(OC)c2)cc2c1[Si](C(C)C)(C(C)C)O[C@H]2c1ccccc1` yielded a z-score of -0.111.
Work on `O=C1C[C@@](C(=O)NCc2ccccc2)(c2ccc([N+](=O)[O-])cc2)[C@@H](c2ccc(CO)cc2)N1C1CCCCC1` yielded a z-score of -0.163.
For `O=C(NCc1ccccc1)[C@@H]1c2ccccc2C(=O)N(Cc2cc(C(F)(F)F)cc(C(F)(F)F)c2)[C@H]1c1ccc(CO)cc1`, the z-score was 0.3.
`COc1ccc([Si](C)(C)[C@@H]2[C@@H](CC(=O)N(CCO)Cc3ccccc3)O[C@]3(C(=O)N(Cc4ccc(I)cc4)c4ccccc43)[C@H]2C)cc1` showed a z-score of -2.27.
`COCCn1c(C(=O)N(C)C)cc2c1C[C@H]1CN(C(=O)c3ccccc3)[C@@](Cc3ccc(OC)cc3)(C(=O)OC)[C@@H]21` gave a z-score of -1.43.
`O=C1C2C=CC(C(O)c3cccs3)N(Nc3ccc([N+](=O)[O-])cc3)C2C(=O)N1c1ccccc1` (stereo not drawn) gave a z-score of -0.125.
In the case of `O=C1O[C@@H](c2ccccc2)[C@@H](c2ccccc2)N2[C@@H](c3ccc(OCCO)cc3)[C@]3(C(=O)Nc4ccc(C#CC5(O)CCCCCC5)cc43)[C@@H](C(=O)Nc3nc4ccccc4s3)[C@H]12`, the z-score is reported as -0.0769.
`CC(C)[Si](C#CCCc1ccccc1)(O[C@H](c1ccccc1)c1cn(Cc2ccccc2)nn1)C(C)C` showed a z-score of -0.016.
`COCCOC(=O)N1C(=O)[C@@]2(c3cc(C#CC4(O)CCCCCC4)ccc31)[C@H](c1ccc(O)cc1)N1[C@H](c3ccccc3)[C@H](c3ccccc3)OC(=O)[C@H]1[C@@H]2C(=O)N1CCCCCCC1` showed a z-score of 0.341.
In the case of `CN1C(=O)C2C(C3CC3)C=C3CN(Cc4cccc(Cl)c4)[C@@H]([C@@H](O)Cc4ccccc4)C3C2C1=O` (stereo partly drawn), the z-score is reported as 0.076.
`C=CCC(OC(C)=O)[C@@H]1[C@@H](N(Cc2ccc(-c3ccccc3)cc2)C(=O)c2cccc3ccccc23)c2cc(OCCCO)ccc2N1C(=O)Cc1ccc(OC)cc1` (stereo partly drawn) showed a z-score of -0.572.
Molecule `O=C1NC(=O)C2C1C=CC(C(O)c1ccc([N+](=O)[O-])cc1)N2Nc1ccccn1` (stereo not drawn) has a z-score of -0.76.
`CCCCC(O)C1C=CC2C(=O)N(c3ccccc3)C(=O)C2N1Nc1ccccc1` (stereo not drawn) gave a z-score of -0.125.
In the case of `COCCOC(=O)N1C(=O)[C@@]2(c3cc(C#Cc4ccc(OC)cc4)ccc31)[C@H](c1ccc(OCCO)cc1)N1[C@H](c3ccccc3)[C@H](c3ccccc3)OC(=O)[C@H]1[C@@H]2C(=O)NC[C@H](O)c1ccccc1`, the z-score is reported as -0.486.
Work on `O=C1O[C@H](c2ccccc2)[C@H](c2ccccc2)N2[C@H]1[C@@H](C(=O)N1CCN(c3ncccn3)CC1)[C@]1(C(=O)Nc3ccc(C#CCCO)cc31)[C@H]2c1ccc(O)cc1` yielded a z-score of 0.34.
With `O=C1C[C@@](C(=O)O)(c2ccc([N+](=O)[O-])cc2)[C@@H](c2ccc(CO)cc2)N1C1CCCCC1` the z-score was -0.544.
`CN(C)CCCNC(=O)[C@@]1(C)c2ccccc2C(=O)N(Cc2ccc(OC(F)(F)F)cc2)[C@H]1c1ccc(CO)cc1` showed a z-score of -1.18.
With `COCCOC(=O)N1C(=O)[C@@]2(c3cc(C#CCCO)ccc31)[C@H](c1ccc(OCCO)cc1)N1[C@H](c3ccccc3)[C@H](c3ccccc3)OC(=O)[C@H]1[C@@H]2C(=O)N1CCCCCCC1` the z-score was -0.292.
In the case of `C#CCN1[C@@H](Cc2ccccc2)C(=O)O[C@H](Cc2ccccc2)[C@@H]1/C=C/C1CC1`, the z-score is reported as 1.56.
Molecule `CC(C)C[C@@H]1NC(=O)[C@@H]2C[C@H](C(=O)NCCCCCCNC(=O)CS)[C@H](c3cccc(OCCO)c3)N2C1=O` has a z-score of -1.1.
`CCCCCC1=C2CNC(CC(C)C)(C(=O)OC)C=C2C(C)C1=O` (stereo not drawn) gave a z-score of -1.2.
